Screen size: about 360,000 compounds; about 16,000 (4.4%) were called active. Where a call stands in place of a potency, no number is given. About 9% were inconclusive and are not listed. Calls come from the whole dose curve; as a rule, active = well fitted inhibition curve with a large enough effect; inconclusive = small, poorly fitted or top-dose-only effect; inactive = no such curve, though single readings can be large or run the other way. The sample as a whole holds a higher share of actives than the screen did.
Potency is the fitted concentration of half-maximal effect.

This assay deals with Bromodomain adjacent to zinc finger domain protein 2B (Homo sapiens) (UniProt Q9UIF8). Briefly: qHTS Assay for Inhibitors of BAZ2B. Note: nearly all actives have a fitted effect of over 60% in size. The following applies: AlphaScreen BAZ2B-H3K14Ac peptide displacement; series mostly up to 114 µM. The essentials: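 BAZ2B (50 nM) with biotin-H3(5-23)K14Ac peptide (50 nM) in PBS pH 7.4, 0.01% Tween-20, preformed 30 min, then compound 30 min at room temperature; top concentration 110uM. AlphaScreen streptavidin donor/nickel chelate acceptor beads (10 ug/mL final), 20 min dark, signal read.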
Chain of Bromodomain adjacent to zinc finger domain protein 2B (Homo sapiens) (Q9UIF8 whole entry, looked up, the tested form may be a part): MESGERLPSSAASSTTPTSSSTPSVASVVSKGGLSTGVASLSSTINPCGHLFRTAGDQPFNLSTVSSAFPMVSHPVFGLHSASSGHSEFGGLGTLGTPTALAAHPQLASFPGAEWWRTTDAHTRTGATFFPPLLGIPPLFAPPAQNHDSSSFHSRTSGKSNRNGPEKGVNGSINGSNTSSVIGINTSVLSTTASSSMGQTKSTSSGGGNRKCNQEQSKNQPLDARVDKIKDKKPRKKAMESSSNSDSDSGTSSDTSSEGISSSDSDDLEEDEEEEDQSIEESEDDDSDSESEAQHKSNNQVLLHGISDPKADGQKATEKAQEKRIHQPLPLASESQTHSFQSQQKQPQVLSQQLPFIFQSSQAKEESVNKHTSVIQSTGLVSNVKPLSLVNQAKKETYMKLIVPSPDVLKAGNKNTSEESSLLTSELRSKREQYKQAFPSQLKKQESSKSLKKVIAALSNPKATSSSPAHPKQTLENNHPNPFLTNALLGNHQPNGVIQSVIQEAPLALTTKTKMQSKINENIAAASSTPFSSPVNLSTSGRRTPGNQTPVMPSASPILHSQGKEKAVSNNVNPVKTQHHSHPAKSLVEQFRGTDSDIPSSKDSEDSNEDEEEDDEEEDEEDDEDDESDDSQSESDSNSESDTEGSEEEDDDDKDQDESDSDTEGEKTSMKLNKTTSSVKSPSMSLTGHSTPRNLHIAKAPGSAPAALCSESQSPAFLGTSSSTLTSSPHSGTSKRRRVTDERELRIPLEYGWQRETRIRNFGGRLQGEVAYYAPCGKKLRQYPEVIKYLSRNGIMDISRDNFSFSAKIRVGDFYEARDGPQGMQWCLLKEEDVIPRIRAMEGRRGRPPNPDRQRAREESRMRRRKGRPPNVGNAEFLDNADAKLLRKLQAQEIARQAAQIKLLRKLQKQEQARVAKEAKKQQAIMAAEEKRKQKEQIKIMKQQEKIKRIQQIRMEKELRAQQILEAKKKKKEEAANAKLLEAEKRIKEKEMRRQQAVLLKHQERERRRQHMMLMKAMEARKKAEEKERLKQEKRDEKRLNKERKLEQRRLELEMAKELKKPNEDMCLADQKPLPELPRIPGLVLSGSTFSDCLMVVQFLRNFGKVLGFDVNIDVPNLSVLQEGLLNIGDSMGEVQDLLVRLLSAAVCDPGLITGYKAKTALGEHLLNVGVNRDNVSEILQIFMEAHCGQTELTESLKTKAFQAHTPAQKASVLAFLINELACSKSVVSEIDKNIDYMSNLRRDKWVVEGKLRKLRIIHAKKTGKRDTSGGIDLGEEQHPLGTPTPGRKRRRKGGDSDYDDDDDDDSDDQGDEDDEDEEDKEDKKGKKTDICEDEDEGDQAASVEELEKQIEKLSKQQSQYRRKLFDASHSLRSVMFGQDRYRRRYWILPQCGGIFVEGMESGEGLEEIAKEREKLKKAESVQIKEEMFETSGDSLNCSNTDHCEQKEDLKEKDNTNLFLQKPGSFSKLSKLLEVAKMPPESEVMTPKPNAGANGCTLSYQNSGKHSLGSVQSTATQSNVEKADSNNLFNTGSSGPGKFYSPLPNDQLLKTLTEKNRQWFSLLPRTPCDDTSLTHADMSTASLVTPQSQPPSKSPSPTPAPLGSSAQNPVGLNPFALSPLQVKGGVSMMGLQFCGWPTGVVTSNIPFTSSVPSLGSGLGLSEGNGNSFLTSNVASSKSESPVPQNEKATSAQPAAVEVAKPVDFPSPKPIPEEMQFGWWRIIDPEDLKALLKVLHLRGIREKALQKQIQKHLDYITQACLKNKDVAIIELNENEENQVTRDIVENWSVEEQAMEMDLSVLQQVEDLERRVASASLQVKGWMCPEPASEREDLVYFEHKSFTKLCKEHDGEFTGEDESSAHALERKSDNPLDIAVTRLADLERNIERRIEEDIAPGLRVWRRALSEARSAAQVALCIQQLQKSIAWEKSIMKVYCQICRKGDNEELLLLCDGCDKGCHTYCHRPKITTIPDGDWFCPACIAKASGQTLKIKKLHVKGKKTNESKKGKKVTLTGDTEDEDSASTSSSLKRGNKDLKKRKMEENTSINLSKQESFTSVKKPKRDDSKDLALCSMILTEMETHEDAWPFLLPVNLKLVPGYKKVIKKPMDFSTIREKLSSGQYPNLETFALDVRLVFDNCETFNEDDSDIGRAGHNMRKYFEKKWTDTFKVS
On to `Cc1csc(=NC(=O)c2ccccc2)n1CCO`, for which the Potency entry was “inactive”.

As to `Cc1ccc(C(=O)NC(=S)Nc2ccccc2C)cc1`, the Potency was 89.1 µM (active).

For `Cc1ccc(-c2cc(C(=O)Nc3nn[nH]n3)c3ccccc3n2)c(C)c1`, the Potency entry is “inactive”.

In the case of `O=C(CC1N=C2c3ccccc3N=C(SCc3ccccc3Cl)N2C1=O)NCc1ccco1` (stereo not drawn), the Potency is 50.1 µM (active).

With `Cc1ccc(S(=O)(=O)c2nc(NCCCn3ccnc3)sc2Cl)cc1`, the Potency result was “inactive”.

For `Cc1ccc(NC(=O)CSc2nc3c([nH]c4ccccc43)c(=O)n2-c2ccccc2)cc1Cl`, the Potency entry is “inactive”.

Take `COc1cc(NS(=O)(=O)c2ccc3ccccc3c2)c2ncccc2c1`: the Potency entry is “inactive”.

As for `COc1ccc(-c2nnc(SCC(=O)NC3CCCCC3)o2)cc1OC`, the Potency result is “inactive”.

Regarding `O=C(c1ccc2c(c1)N(Cc1ccccc1)C(=O)c1ccccc1S2(=O)=O)N1CCC(Cc2ccccc2)CC1`, the Potency entry is “inactive”.

In the case of `Cc1ccc(Nc2c(-c3ccc(Cl)cc3)nc3sccn23)c(C)c1`, the Potency was 28.2 µM (active).

Consider `COc1cccc(NC(=O)C(=O)NCC(c2ccc3c(c2)OCO3)N2CCN(C)CC2)c1` (stereo not drawn), for which the Potency entry is “inactive”.

Turning to `COc1ccc(C(=O)NCCCN2CCOCC2)cc1Br`, the Potency entry is “inactive”.

Consider `CCN1CCN(C2CCCCC2NS(=O)(=O)c2ccc(Cl)cc2)CC1` (stereo not drawn), for which the Potency entry was “inactive”.

As for `CC1=NN(c2ccccc2)C(=O)C1C(=O)c1ccc([N+](=O)[O-])cc1` (stereo not drawn), the Potency result was “inactive”.

With `Cc1ccccc1OCCSc1nc2ccc(NC(=O)c3ccco3)cc2s1`, the Potency entry was “inactive”.

As for `O=C(C1CCC1)N1CCN(c2ccccc2)CC1`, the Potency result was “inactive”.

As for `COc1ccccc1C1=Nc2cccc3cccc(c23)N1`, the Potency is 39.8 µM (active).

Turning to `COc1ccc(CNC(=O)C(C)n2nc(C)c3c(C)n(-c4ccccc4)nc3c2=O)c(OC)c1` (stereo not drawn), the Potency entry is “inactive”.

Turning to `Cc1nn(-c2ccccn2)c2c1C(c1ccncc1)C1=C(CC(C)(C)CC1=O)N2` (stereo not drawn), the Potency entry is “inactive”.

For `Cn1c(COc2ccccc2C(C)(C)C)nc2ccccc21`, the Potency result is “inactive”.

Turning to `C/C=C/c1ccc(OCCOc2ccc(C=O)cc2OC)c(OC)c1`, the Potency entry was “inactive”.

For `CC(=O)c1nn(-c2ccc(OC(F)(F)F)cc2)nc1Nc1ccccc1`, the Potency entry was “inactive”.

`COc1ccc(Cl)cc1S(=O)(=O)N1CCC(c2ccncc2)CC1`: the Potency result is “inactive”.

In the case of `CCOc1cc(/C=C2\SC(N3CCCCC3)=NC2=O)ccc1O`, the Potency entry is “inactive”.

Turning to `COc1ccc(-c2nc3ccc(C(=O)NCc4ccc(C)cc4)cc3nc2-c2ccc(OC)cc2)cc1`, the Potency entry was “inactive”.

For the molecule `Cc1cccc(N=Nc2c(C)[nH]n(-c3ccccc3)c2=O)c1`, the Potency is 3.16 µM (active).

`Cc1cc(C)c(NC(=O)CN2C(=O)c3cccnc3Oc3ccc(Cl)cc32)c(C)c1`: the Potency entry is “inactive”.

For `O=c1[nH]n(-c2ccc([N+](=O)[O-])cc2)c(=O)c2ccccc12`, the Potency entry is “inactive”.

As for `COc1ccccc1OCc1nc2ccccc2s1`, the Potency result was “inactive”.

In the case of `Cc1ccc(S(=O)(=O)c2cn(Cc3ccccc3)c3cc(N4CCCC4)c(F)cc3c2=O)c(C)c1`, the Potency result was “inactive”.

For the molecule `CCOC(=O)N1CCC(NC(=O)c2cnn(-c3cccc(C)c3)c2C2CCN(C(=O)OC(C)(C)C)CC2)CC1`, the Potency result was “inactive”.

On to `Cc1c(C)n(Cc2ccc(Cl)cc2)c2ccc(C(=O)NCCCN3CCOCC3)cc12`, for which the Potency is 39.8 µM (active).

Consider `O=C(CCn1ccc2cc(S(=O)(=O)N3CCCC3)ccc21)NCc1cccc(Cl)c1`, for which the Potency result was “inactive”.

As to `CC1=CC(C)(C)Nc2ccc(OC(=O)CN3C(=O)C4CCCCC4C3=O)cc21` (stereo not drawn), the Potency is 56.2 µM (active).

Take `Cc1ccc(C)c(Cn2c(=O)n(CCC(=O)NCc3ccc4c(c3)OCO4)c(=O)c3sccc32)c1`: the Potency entry was “inactive”.

`COc1ccc(Cl)cc1NC(=O)CCC(=O)c1ccc(C)cc1`: the Potency result was “inactive”.

As for `Cc1ccccc1-c1nc2cc(NC(=O)c3cccc(OCCC(C)C)c3)ccc2o1`, the Potency entry was “inactive”.

Regarding `O=C(COC(=O)c1cnc(Cl)c(Cl)c1)NCc1ccco1`, the Potency was 50.1 µM (active).

For the molecule `CCCCN1CC(c2nc3ccccc3n2CCCCOc2ccc(C)cc2C)CC1=O` (stereo not drawn), the Potency result is “inactive”.

Take `O=C(Cn1c(=O)n(-c2ccc(F)cc2)c(=O)c2sccc21)Nc1cccc(C(F)(F)F)c1`: the Potency result is “inactive”.

Regarding `O=C(O)CCC(=O)N(Cc1cccs1)Cc1cccs1`, the Potency was 56.2 µM (active).

As for `CCc1nc2ccc(C(=O)N3CCN(c4cc(Cl)ccc4C)CC3)cc2nc1CC`, the Potency result is “inactive”.

Regarding `Cc1ccccc1CNC(=O)C1CCCN(S(=O)(=O)N(C)c2ccc(F)cc2)C1` (stereo not drawn), the Potency entry was “inactive”.

Turning to `CN(c1cccc(NC(=O)Nc2ccc(Cl)cc2)c1)S(C)(=O)=O`, the Potency entry was “inactive”.

Take `Cc1ccc(Nc2nc(N3CCOCC3)nc(N3CCOCC3)n2)cc1Cl`: the Potency result was “inactive”.

Turning to `Cc1cc(-c2ccccc2)n2nc(-c3ccccc3)cc2n1`, the Potency entry was “inactive”.

For `CCc1ccc(NC(=O)N2CCN(C(=O)c3nsc4ccccc34)CC2)cc1`, the Potency entry is “inactive”.

As to `COc1ccc(/C=C/C2=CC(C)(C)NC(=S)N2)c(OC)c1`, the Potency is 39.8 µM (active).

Take `COc1ccc(SCc2cc(=O)c3ccc(C)c(C)c3[nH]2)cc1`: the Potency result is “inactive”.

On to `COc1ccc(-c2cc(-c3nc(-c4cc(OC)c(OC)c(OC)c4)no3)[nH]n2)c(OC)c1`, for which the Potency result was “inactive”.

Take `CCOc1ccc(NC(=O)CCC(=O)N2CC(C)Oc3ccc(C)cc32)cc1` (stereo not drawn): the Potency entry was “inactive”.

Consider `CC(=O)c1c(C)n(-c2ccc(N(C)C)cc2)c2ccc(OCC(N)=O)cc12`, for which the Potency is 50.1 µM (active).

For `COc1ccccc1CNC(=O)C(=O)NCC(c1ccco1)S(=O)(=O)c1ccc(F)cc1` (stereo not drawn), the Potency entry is “inactive”.

For `CCOc1ccc(N2CC(C)Cn3c2nc2c3c(=O)n(Cc3c(F)cccc3Cl)c(=O)n2C)cc1` (stereo not drawn), the Potency entry was “inactive”.

As to `CC(C)(C)OC(=O)NCCCCCNC(=O)c1nc[nH]c1C(=O)NCc1ccccc1`, the Potency entry was “inactive”.

For `CC(CNC(=O)c1nnc(Cc2cccc(F)c2)o1)c1ccccc1` (stereo not drawn), the Potency result is “inactive”.

Consider `Oc1ccccc1-c1nc(/C=C/c2ccc(F)cc2)no1`, for which the Potency entry was “inactive”.

As for `O=C(CCS(=O)(=O)c1ccccc1)N(Cc1cccnc1)c1nc2c(F)cccc2s1`, the Potency entry is “inactive”.

Turning to `COc1cc(/C=N/NC(=O)c2cc(C)n(-c3ccc(F)cc3)c2C)cc(OC)c1O`, the Potency entry is “inactive”.

With `CC1=NN(Cc2ccccc2)C(=O)/C1=C/c1ccc(N(C)C)cc1`, the Potency is 2 µM (active).

Regarding `CCOc1ccc(N(CC)S(=O)(=O)N2CCCC(C(=O)NCc3ccc(Cl)cc3)C2)cc1` (stereo not drawn), the Potency entry was “inactive”.

For `CCOC(=O)Nc1ccc2c(c1)N(C(=O)CN1CCN3CCCC3C1)c1ccccc1CC2` (stereo not drawn), the Potency is 70.8 µM (active).

With `NNc1nc2c(Cl)cccc2s1`, the Potency is 44.7 µM (active).

Take `COc1cc(NC(=O)c2noc3c2CSc2ccccc2-3)cc(OC)c1OC`: the Potency result is “inactive”.

With `CN(C)c1cccc(C(=O)Nc2nc3ccc(S(=O)(=O)NC(C)(C)C)cc3s2)c1`, the Potency result was “inactive”.

As to `CCCC(=O)Nc1ccc2oc(-c3ccc(O)c(Br)c3)nc2c1`, the Potency entry is “inactive”.

Turning to `c1ccc(-c2ccc(OCCN3CCOCC3)cc2)cc1`, the Potency result was “inactive”.

With `CCNCCC(=O)N1c2ccccc2Sc2ccc(NC(=O)OCC)cc21`, the Potency entry is “inactive”.

For the molecule `CC(C)S(=O)(=O)c1oc(-c2ccc(F)cc2)nc1S(=O)(=O)c1ccc(F)cc1`, the Potency entry was “inactive”.

For the molecule `CCC(CC)c1nnc(NC(=O)C2=COCCO2)s1`, the Potency result was “inactive”.

For the molecule `CCOC(=O)Nc1ccc2c(c1)N(C(=O)CCCl)c1ccccc1[S@]2=O`, the Potency entry is “inactive”.

As for `COc1ccc(-c2csc(-c3c(N)c(C(=O)c4ccc(OC)c(OC)c4)n4ccccc34)n2)cc1`, the Potency entry is “inactive”.

Turning to `O=C(Cc1ccc(Cl)cc1)NC(=S)Nc1ccccc1O`, the Potency result was “inactive”.

Take `Cc1ccc(S(=O)(=O)C(C#N)c2nc3ccccc3nc2N2CCCC2)cc1C` (stereo not drawn): the Potency is 79.4 µM (active).

Take `CCOC(=O)N1CCN(C(=O)C(C)NC(=O)c2ccco2)CC1` (stereo not drawn): the Potency result was “inactive”.

Consider `Cn1c(=O)c2c(nc(SCC(=O)Nc3ccc(F)cc3)n2Cc2ccccc2)n(C)c1=O`, for which the Potency result was “inactive”.

In the case of `COc1ccc(OCCCCN2CCC(C)CC2)cc1`, the Potency was 79.4 µM (active).

Regarding `COc1ccc2c(c1)c(N1CCCC1=O)c(C(=O)Nc1ccc(OC)c(Cl)c1)n2C`, the Potency result was “inactive”.

In the case of `COc1cc(OC)cc(C(=O)NC(=S)N2CCN(c3ccc(C(F)(F)F)cc3[N+](=O)[O-])CC2)c1`, the Potency result is “inactive”.

In the case of `NS(=O)(=O)c1ccc(NC(=O)COc2ccc(S(=O)(=O)NC3CCCCC3)cc2)cc1`, the Potency result was “inactive”.

Regarding `COc1ccc(NC(=O)N2CCC(Cc3ccccc3)CC2)cc1`, the Potency entry is “inactive”.

As to `Oc1ccccc1N1CCN(C(=S)NCc2ccccc2)CC1`, the Potency entry is “inactive”.

On to `Cc1ccc(Nc2ccc3cc(S(=O)(=O)N4CCCCC4)ccc3n2)cc1F`, for which the Potency entry is “inactive”.

Regarding `COCCNC(=O)Nc1ccc2nc(-c3ccco3)c(-c3ccco3)nc2c1`, the Potency is 5.62 µM (active).

Regarding `COc1ccc(C)cc1Nc1nc(-c2c(C)[nH]c3ccccc23)cs1`, the Potency is 50.1 µM (active).

Regarding `O=S(=O)(NC1CCCCC1N1CCN(c2ccccc2F)CC1)c1ccccc1` (stereo not drawn), the Potency result was “inactive”.

As to `O=C(N/N=C/c1ccccn1)C12CC3CC(CC(C3)C1)C2`, the Potency entry was “inactive”.

Turning to `O=C(O)c1cccc(NC(=S)N/N=C/c2c[nH]c3ccccc23)c1`, the Potency entry was “inactive”.

For `COc1ccc(OCCn2ccnc2C)cc1`, the Potency was 56.2 µM (active).

Consider `CN(CC(=O)Nc1cccc(C(F)(F)F)c1)S(=O)(=O)c1cccs1`, for which the Potency result is “inactive”.

`CCn1cc2nc(SCc3cccc(F)c3)n(CCc3ccccc3)c(=O)c2n1`: the Potency entry is “inactive”.

As for `Cc1nn(-c2ccc(F)cc2)c(-n2cccc2)c1C(=O)N1CCN(c2ccccc2)CC1`, the Potency result is “inactive”.

For `CCc1ccc(NC(=O)c2cc3c(=O)n(Cc4cccnc4)ccc3nc2C)cc1`, the Potency result was “inactive”.

Consider `CC1=Nc2cc(C(=O)N3CCC(C)CC3)ccc2Sc2ccc(Cl)cc21`, for which the Potency result was “inactive”.

For the molecule `Cc1ccc(-n2c3nc(=O)[nH]c(=O)c-3cc3c(Cl)cccc32)cc1`, the Potency entry was “inactive”.

As for `CCOc1ccc(-n2c(SCC(=O)NCc3ccccc3)nc3n[nH]c(C)c3c2=N)cc1`, the Potency result was “inactive”.

On to `CCOC(=O)c1ccc(NC(=O)Cn2c(=O)n(-c3ccc(C)cc3)c(=O)c3c2cnn3C)cc1`, for which the Potency result was “inactive”.

In the case of `CCOC(=O)c1cnc2c(C)cc(Cl)cc2c1NCCc1ccc(OC)c(OC)c1`, the Potency result was “inactive”.

The values above are taken from PubChem BioAssay AID504333 (National Center for Advancing Translational Sciences (NCATS), 2011).
